{
  "source": "PubChem BioAssay",
  "note": "Unmarked numbers belong to inactive results. Activity calls are given as the source filed them. Note: test concentration not given here.",
  "data": [
    {"experiment": "growth effects on S. cerevisiae YJM789 – YJM789 clinical isolate, OD600, 24 h, basal, primary screen (AID 1089);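 note: growth of clinical yeast isolate S. cerevisiae YJM 789 seeded 1000 cells per well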", "details": "higher = more signal, called active from +8 up or from −8 down", "values": [
      {"smiles": "CCOc1cc(C(O)C2C=CC3C(=O)N(C)C(=O)C3N2Nc2ccccc2)ccc1O", "note": "(configuration not stated)", "z-score": 0.921},
      {"smiles": "C=C(C(=O)CC[C@@H](OC(C)=O)c1ccc(CO)o1)C(C)C", "z-score": -2.4},
      {"smiles": "CC(=O)NCCCC[C@@H]1NC(=O)[C@@H]2C[C@H](C(=O)NCCCC[N+](C)(C)C)[C@H](c3ccc(O)cc3)N2C1=O", "z-score": 0.305},
      {"smiles": "CCOC(=O)C1CCCCN1", "note": "(configuration not stated)", "z-score": -0.0725},
      {"smiles": "C=CCOC(=O)[C@H]1[C@@H]2C(=O)O[C@@H](c3ccccc3)[C@@H](c3ccccc3)N2[C@@H](c2ccc(OCCOC(=O)[C@@H]3C[C@@H]4C(=O)N[C@@H](CCCCN(C)C)C(=O)N4[C@@H]3c3ccc(O)cc3)cc2)[C@]12C(=O)Nc1ccccc12", "z-score": 0.693},
      {"smiles": "CCCC[C@@H]1C[C@H]1[C@@H](NC(=O)c1cccs1)c1ccc(C(F)(F)F)cc1", "z-score": 1.19}
    ]},
    {"experiment": "S. pombe growth modifiers, basal conditions – strain 972, OD600, 24 h, no modulator, primary screen (AID 1090);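 note: basal condition with compound alone and no growth modifier present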", "details": "S. pombe 972 growth, higher = more signal, called active from +8 up or from −8 down", "values": [
      {"smiles": "[N-]=[N+]=Nc1ccccc1[C@H]1OC(c2ccc(OCCCO)cc2)=N[C@@]1(Cc1ccccc1)C(=O)N1CCCCC1", "z-score": 0.708},
      {"smiles": "CCCNC(=O)[C@@]1(c2ccc([N+](=O)[O-])cc2)CC(=O)N(C2CCCCC2)[C@@H]1c1ccc(CO)cc1", "z-score": -0.514},
      {"smiles": "CN1C(=O)C2C=CC(C(O)c3ccccn3)N(N(c3ccccc3)c3ccccc3)C2C1=O", "note": "(configuration not stated)", "z-score": 0.863},
      {"smiles": "COCCOC(=O)N1C(=O)[C@@]2(c3cc(C#CC4=CCCCC4)ccc31)[C@H](c1ccc(O)cc1)N1[C@H](c3ccccc3)[C@H](c3ccccc3)OC(=O)[C@H]1[C@@H]2C(=O)N1CCN(c2ncccn2)CC1", "z-score": 0.371},
      {"smiles": "C[N+](C)(C)CCCCCCNC(=O)[C@H]1C[C@H]2C(=O)N[C@@H](Cc3ccccc3)C(=O)N2[C@H]1c1ccc(O)cc1", "z-score": 0.162},
      {"smiles": "O=C1NC(=O)C2C1C=CC(C(O)c1cccc3ccccc13)N2Nc1ccc(Cl)cc1Cl", "note": "(configuration not stated)", "z-score": -0.615},
      {"smiles": "COC(=O)[C@@]1(Cc2ccc(F)cc2)[C@H]2c3cc(C(=O)N4CCCC4)n(CCc4ccc(O)c(O)c4)c3C[C@H]2CN1C(=O)c1ccccc1", "z-score": 1.16},
      {"smiles": "O=C(CS)NCCCCCCNC(=O)[C@H]1C[C@H]2C(=O)N[C@@H](Cc3ccccc3)C(=O)N2[C@H]1c1ccc(O)cc1", "z-score": 1.1},
      {"smiles": "C#CCN([C@@H](Cc1ccc(O)cc1)C(=O)OC)[C@@H](/C=C/C1CC1)[C@H](O)Cc1ccccc1", "z-score": -4.05},
      {"smiles": "CCOC(=O)c1ccc(NC(=O)O[C@H]2[C@H](OC(=O)Nc3ccc4c(c3)OCO4)[C@@H](OC(=O)Nc3ccc4c(c3)OCO4)[C@@H](OC)O[C@@H]2CO)cc1", "z-score": 2.29},
      {"smiles": "O=c1n(-c2ccccc2)c(=O)n2n1CC(COc1ccccc1)=C([C@H](O)CCc1ccccc1)[C@@H]2CO", "z-score": -1.79},
      {"smiles": "COc1ccc([Si](C)(C)[C@@H]2[C@@H](CC(=O)N3Cc4ccccc4C[C@H]3CO)O[C@]3(C(=O)N(Cc4cccc(N5C(=O)c6cccc7cccc5c67)c4)c4ccccc43)[C@H]2C)cc1", "z-score": 0.93},
      {"smiles": "CN(C)C(=O)[C@]1(CCS(=O)(=O)c2ccccc2)N=C(c2ccc(OCCCO)cc2)O[C@@H]1c1ccccc1N=[N+]=[N-]", "z-score": -0.327},
      {"smiles": "COC(=O)[C@@]1(Cc2ccc(OC)cc2)[C@H]2c3cc(C(=O)N4CCCC4)n(Cc4c(-c5ccccc5)noc4C)c3C[C@H]2CN1C(=O)c1ccccc1", "z-score": 1.32},
      {"smiles": "O=C1O[C@H](c2ccccc2)[C@H](c2ccccc2)N2[C@H]1[C@@H](C(=O)O)[C@]1(C(=O)Nc3ccc(C#CC4=CCCCC4)cc31)[C@H]2c1ccc(O)cc1", "z-score": -0.113},
      {"smiles": "COc1cc2c(cc1OC)CN(C(=O)[C@@H]1[C@H]3C(=O)O[C@H](c4ccccc4)[C@H](c4ccccc4)N3[C@H](c3ccc(OCCO)cc3)[C@@]13C(=O)Nc1ccccc13)CC2", "z-score": 1.16},
      {"smiles": "COC(=O)[C@@]1(Cc2ccccc2)[C@H]2c3cc(C(=O)N(C)C)n(CCN4CNCC4=O)c3C[C@H]2CN1C(=O)c1ccccc1", "z-score": 0.707},
      {"smiles": "CN(C)c1ccc(C(O)C2C=CC3C(=O)N(c4ccccc4)C(=O)C3N2Nc2ccc([N+](=O)[O-])cc2)cc1", "note": "(configuration not stated)", "z-score": -1.3},
      {"smiles": "C=C(C)c1cc2c(c(CCCCCC)n1)[Si](C(C)C)(C(C)C)OC2", "z-score": 0.653},
      {"smiles": "O=C1O[C@@H](c2ccccc2)[C@@H](c2ccccc2)N2[C@@H](c3ccc(O)cc3)[C@]3(C(=O)Nc4ccc(C#CC5(O)CCCCCC5)cc43)[C@@H](C(=O)NC[C@H](O)c3ccccc3)[C@H]12", "z-score": -0.0625},
      {"smiles": "COCCCNC(=O)[C@@]1(Cc2ccccc2N=[N+]=[N-])N=C(c2ccc(OCCCO)cc2)O[C@H]1c1ccccc1", "z-score": -1.17},
      {"smiles": "O=C1O[C@H](c2ccccc2)[C@H](c2ccccc2)N2[C@H]1[C@@H](C(=O)Nc1nc3ccccc3s1)[C@]1(C(=O)Nc3ccc(C#CCCO)cc31)[C@H]2c1ccc(O)cc1", "z-score": 0.936},
      {"smiles": "COC(=O)[C@@]1(Cc2ccccc2)[C@H]2c3cc(C(=O)N(C)C)n(CCc4ccc(O)c(OC)c4)c3C[C@H]2CN1C(=O)c1ccccc1", "z-score": -0.0531},
      {"smiles": "O=C1OCC=C[C@H]2OC34C=CCN(c5ccc(Cl)cc5)C(=O)[C@H]3N(CCO)C(=O)[C@@H]4[C@@H]12", "note": "(some centres not stated)", "z-score": -0.846},
      {"smiles": "CC(C)Cc1ccc(CN2CC[C@@H](NC(=O)Nc3ccccc3)C2)cc1", "z-score": "-21.2 (active)"},
      {"smiles": "C=CCC(OC(C)=O)[C@@H]1[C@@H](N(Cc2cc3ccccc3o2)C(=O)c2ccc(-c3ccccc3)cc2)c2cc(OCCCO)ccc2N1C(=O)c1ccc2ccccc2c1", "note": "(some centres not stated)", "z-score": 0.314},
      {"smiles": "Cc1ccc(S[C@]2(C(=O)O)CC(=O)N(Cc3ccccc3Cl)[C@@H]2c2ccc(CO)cc2I)cc1", "z-score": -1.71},
      {"smiles": "COCCCNC(=O)[C@@]1(Sc2ccc(C)cc2)CC(=O)N(C2CCCCC2)[C@@H]1c1ccc(CO)cc1", "z-score": 0.478},
      {"smiles": "COCC1=C2[C@@H](CCc3ccccc3)OB(O)C[C@@H]2[C@@H]2C(=O)C=CC(=O)[C@@H]2C1", "z-score": -2.86},
      {"smiles": "COc1ccc([Si](C)(C)[C@@H]2[C@@H](CCn3cc([C@H](O)c4ccccc4)nn3)O[C@]3(C(=O)N(Cc4ccc(N5CCC5=O)cc4)c4ccccc43)[C@H]2C)cc1", "z-score": 0.375},
      {"smiles": "CCOc1cc(C(O)C2C=CC3C(=O)N(C)C(=O)C3N2Nc2ccccc2)ccc1O", "note": "(configuration not stated)", "z-score": 1.23},
      {"smiles": "C=C(C(=O)CC[C@@H](OC(C)=O)c1ccc(CO)o1)C(C)C", "z-score": -0.357},
      {"smiles": "CC(=O)NCCCC[C@@H]1NC(=O)[C@@H]2C[C@H](C(=O)NCCCC[N+](C)(C)C)[C@H](c3ccc(O)cc3)N2C1=O", "z-score": -0.266},
      {"smiles": "CCOC(=O)C1CCCCN1", "note": "(configuration not stated)", "z-score": 0.438},
      {"smiles": "C=CCOC(=O)[C@H]1[C@@H]2C(=O)O[C@@H](c3ccccc3)[C@@H](c3ccccc3)N2[C@@H](c2ccc(OCCOC(=O)[C@@H]3C[C@@H]4C(=O)N[C@@H](CCCCN(C)C)C(=O)N4[C@@H]3c3ccc(O)cc3)cc2)[C@]12C(=O)Nc1ccccc12", "z-score": -2.78},
      {"smiles": "CCCC[C@@H]1C[C@H]1[C@@H](NC(=O)c1cccs1)c1ccc(C(F)(F)F)cc1", "z-score": 1.01}
    ]}
  ]
}
